{"source": "the antibiotic and cytotoxicity screens of Wong et al. (2023)", "note": "The campaign covered roughly 39,000 compounds. About 3,300 (8.5%) were called active. Only a selection was taken, and actives are over-represented in it overall."}
{"tested_on": "HepG2", "experiment": "cytotoxicity call (relative viability < 0.9)", "details": "10 µM"}
{"smiles": "Cc1noc(C)c1NC(=O)Nc1ccc2c(c1)C(=O)N([C@@H](C)CO)C[C@H](C)[C@@H](CN(C)Cc1ccccc1)OCCCC[C@H](C)O2", "cytotoxicity call": "inactive"}
{"smiles": "O=C(OCC1OC(OC(=O)c2cc(O)c(O)c(OC(=O)c3cc(O)c(O)c(O)c3)c2)C(OC(=O)c2cc(O)c(O)c(OC(=O)c3cc(O)c(O)c(O)c3)c2)C(OC(=O)c2cc(O)c(O)c(OC(=O)c3cc(O)c(O)c(O)c3)c2)C1OC(=O)c1cc(O)c(O)c(OC(=O)c2cc(O)c(O)c(O)c2)c1)c1cc(O)c(O)c(OC(=O)c2cc(O)c(O)c(O)c2)c1", "note": "(stereo not given)", "cytotoxicity call": "active"}
{"smiles": "COc1ccc(C#Cc2ccc3c(c2)O[C@H](CN(C)S(=O)(=O)c2ccccc2F)[C@H](C)CN([C@@H](C)CO)S3(=O)=O)cc1", "cytotoxicity call": "inactive"}
{"smiles": "C[C@H](CO)N1C[C@H](C)[C@@H](CN(C)Cc2cncnc2)Oc2ncc(C#C[C@@H](C)O)cc2C1=O", "cytotoxicity call": "inactive"}
{"smiles": "C[C@H](CO)N1C[C@H](C)[C@H](CN(C)C(=O)c2ccccc2F)Oc2ncc(C#Cc3ccncc3)cc2C1=O", "cytotoxicity call": "inactive"}
{"smiles": "COc1ccc(S(=O)(=O)Nc2ccc3c(c2)C(=O)N([C@H](C)CO)C[C@H](C)[C@H](CN(C)C(=O)Nc2cccc4ccccc24)OCCCC[C@@H](C)O3)cc1", "cytotoxicity call": "inactive"}
{"smiles": "C[C@H]1CN([C@@H](C)CO)C(=O)c2cc(NS(=O)(=O)c3cccs3)ccc2O[C@@H]1CN(C)S(=O)(=O)c1ccc(F)cc1", "cytotoxicity call": "inactive"}
{"smiles": "C[C@@H]1CN([C@@H](C)CO)C(=O)Cc2cc(NC(=O)CCN3CCOCC3)ccc2O[C@H]1CN(C)C(=O)Nc1ccccc1", "cytotoxicity call": "inactive"}
{"smiles": "C[C@@H]1CN([C@H](C)CO)C(=O)c2cc(NS(=O)(=O)c3ccc(F)cc3)ccc2O[C@H]1CN(C)S(=O)(=O)c1ccccc1", "cytotoxicity call": "inactive"}
{"smiles": "C[C@H]1CN([C@@H](C)CO)C(=O)c2cccc(NS(=O)(=O)c3ccc(Cl)cc3)c2O[C@H]1CN(C)Cc1ccc(Oc2ccccc2)cc1", "cytotoxicity call": "inactive"}
{"smiles": "O=c1nc(N2CCc3ccccc3C2)cn[nH]1", "cytotoxicity call": "inactive"}
{"smiles": "Cc1cccc(C)c1NC(=O)c1ccccc1C(=O)O", "cytotoxicity call": "active"}
{"smiles": "COCC(=O)Nc1ccccc1C(=O)O", "cytotoxicity call": "inactive"}
{"smiles": "C[C@H](CO)N1C[C@H](C)[C@@H](CN(C)S(=O)(=O)c2ccc(F)cc2)Oc2ncc(-c3ccncc3)cc2C1=O", "cytotoxicity call": "inactive"}
{"smiles": "CCCCC(CC)CN1CN(CC(CC)CCCC)CC(C)(N)C1", "note": "(stereo not given)", "cytotoxicity call": "active"}
{"smiles": "NC(=O)CSCC(=O)Nc1ccccc1F", "cytotoxicity call": "inactive"}
{"smiles": "COc1ccc(C#Cc2ccc3c(c2)O[C@@H](CN(C)C(=O)CN2CCOCC2)[C@H](C)CN([C@H](C)CO)S3(=O)=O)cc1", "cytotoxicity call": "inactive"}
{"smiles": "COCCNC(=O)C[C@@H]1CC[C@@H]2[C@H](COC[C@@H](O)CN2S(=O)(=O)c2ccccc2C)O1", "cytotoxicity call": "inactive"}
{"smiles": "NCCCC[C@H](NC(=O)[C@@H]1CCCN1C(=O)[C@@H]1CSSC[C@H](N)C(=O)N[C@@H](Cc2ccc(O)cc2)C(=O)N[C@@H](Cc2ccccc2)C(=O)N[C@@H](CCC(N)=O)C(=O)N[C@@H](CC(N)=O)C(=O)N1)C(=O)NCC(N)=O", "cytotoxicity call": "inactive"}
{"smiles": "C[C@@H]1CN([C@H](C)CO)C(=O)c2cc(NC(=O)Nc3ccc(C(F)(F)F)cc3)ccc2O[C@@H](C)CCCCO[C@@H]1CN(C)S(=O)(=O)c1ccc(Cl)cc1", "cytotoxicity call": "inactive"}
{"smiles": "CC(C)CC#Cc1ccc2c(c1)O[C@@H](CN(C)S(=O)(=O)c1cccc(F)c1)[C@H](C)CN([C@@H](C)CO)S2(=O)=O", "cytotoxicity call": "inactive"}
{"smiles": "OCc1ccc(O)cc1", "cytotoxicity call": "inactive"}
{"smiles": "C[C@@H]1CCCCO[C@H](CN(C)C(=O)NC2CCCCC2)[C@H](C)CN([C@H](C)CO)C(=O)c2cc(NC(=O)Nc3ccc(C(F)(F)F)cc3)ccc2O1", "cytotoxicity call": "inactive"}
{"smiles": "COc1ccc(NC(=O)N2C[C@H](O)COC[C@@H]3O[C@@H](CC(=O)NC4Cc5ccccc5C4)CC[C@H]32)cc1", "cytotoxicity call": "inactive"}
{"smiles": "O=C(O)COCC(=O)NCc1ccco1", "cytotoxicity call": "inactive"}
{"smiles": "C[C@@H]1CN([C@H](C)CO)C(=O)c2cc(NC(=O)CCN3CCOCC3)ccc2O[C@@H]1CN(C)C(=O)Nc1ccccc1", "cytotoxicity call": "inactive"}
{"smiles": "C[C@H]1CN([C@@H](C)CO)C(=O)c2cccc(NC(=O)C3CCCCC3)c2O[C@H]1CN(C)Cc1ccc(-c2ccccc2)cc1", "cytotoxicity call": "inactive"}
{"smiles": "C[C@@H]1CN([C@@H](C)CO)C(=O)Cc2cc(NC(=O)C3CCCCC3)ccc2O[C@@H]1CN(C)Cc1ccc(C(F)(F)F)cc1", "cytotoxicity call": "active"}
{"smiles": "C[C@@H]1CCCCO[C@H](CN(C)CC2CCCCC2)[C@H](C)CN([C@H](C)CO)C(=O)c2cc(NC(=O)c3ccccc3)ccc2O1", "cytotoxicity call": "active"}
{"smiles": "C[C@H]1CN([C@@H](C)CO)C(=O)c2cc(NS(=O)(=O)c3ccccc3)ccc2O[C@H]1CN(C)S(=O)(=O)c1cccs1", "cytotoxicity call": "inactive"}
{"smiles": "C[C@@H]1CN([C@H](C)CO)C(=O)c2cc(NC(=O)Nc3ccc(C(F)(F)F)cc3)ccc2O[C@H]1CN(C)Cc1ccncc1", "cytotoxicity call": "inactive"}
{"smiles": "C[C@H](CO)N1C[C@H](C)[C@H](CN(C)Cc2ccc(C(F)(F)F)cc2)Oc2c(NC(=O)Nc3ccc(F)cc3)cccc2C1=O", "cytotoxicity call": "inactive"}
{"smiles": "CCOC(=O)[C@H](C(C)=O)[C@H]1CCS(=O)(=O)C1", "cytotoxicity call": "inactive"}
{"smiles": "COc1ccc(S(=O)(=O)N2C[C@@H](O)COC[C@H]3O[C@@H](CC(=O)NCCN4CCCCC4)CC[C@@H]32)cc1", "cytotoxicity call": "inactive"}
{"smiles": "C[C@@H]1CN([C@H](C)CO)C(=O)c2cccc(NC(=O)CCCCCC(=O)Nc3ccccc3N)c2O[C@@H]1CN(C)CC1CCCCC1", "cytotoxicity call": "inactive"}
{"smiles": "O=C(C1=C[C@H](c2ccc(Br)cc2)C[C@H](OCc2ccc(CO)cc2)O1)N1CCN(Cc2ccccc2)CC1", "cytotoxicity call": "inactive"}
{"smiles": "Cc1ccc(S(=O)(=O)N(C)C[C@@H]2Oc3ccc(NC(=O)Nc4ccc(C(F)(F)F)cc4)cc3C(=O)N([C@@H](C)CO)C[C@H]2C)cc1", "cytotoxicity call": "active"}
{"smiles": "CN(C)CCCNC(=O)C[C@@H]1CC[C@H](NS(=O)(=O)c2ccccc2)[C@H](CO)O1", "cytotoxicity call": "inactive"}
{"smiles": "COc1ccc(S(=O)(=O)Nc2ccc3c(c2)CC(=O)N([C@@H](C)CO)C[C@@H](C)[C@@H](CN(C)CC2CC2)O3)cc1", "cytotoxicity call": "inactive"}
